Reference: PubChem BioAssay AID2289 (National Center for Advancing Translational Sciences (NCATS), 2010)
Several values for one entry are separate records, joined by “and”; a condition that tells them apart may be missing. Equal values may be shown once. The whole screen tested about 340,000 compounds, of which about 3,300 (0.97%) were called active. About 9% were inconclusive and are not listed. Calls follow the shape of the dose curve; as a rule, active = well fitted inhibition curve with a large enough effect; inconclusive = small, poorly fitted or top-dose-only effect, or effect the other way; inactive = flat fitted curve, though single readings scatter. The list shows a part of the results.
Potency is read from the fitted curve at half-maximal effect.

Assay: qHTS Assay for Modulators of miRNAs and/or Inhibitors of miR-21; also: nearly all actives have a fitted effect of over 55% in size
Details: HeLa miR-21-FLuc reporter, luciferase luminescence, 48 h; actives lower the signal
How it was run: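 HeLa cells endogenously expressing miR-21, stably carrying CMV-driven firefly luciferase with a downstream miR-21 binding site, 2000 cells/well. Titrations up to approximately 40 uM, 48 hours; luciferase luminescence read.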
For `O=c1cc(-c2ccccc2F)oc2ccccc12`, the Potency was 5.21 µM (active).
For `COc1ccc(-c2cc(=O)c3ccccc3o2)cc1`, the Potency was 5.85 µM (active).
For `Fc1cccc2sc(Nc3nc4cc5c(cc4s3)OCCO5)nc12`, the Potency was 0.208 µM (active).
With `Fc1cccc2sc(Nc3nc4cc5c(cc4s3)OCO5)nc12` the Potency was 3.69 µM (active).
With `O=C(O)c1ccc(N=Nc2c(O)[nH]c3cc(Cl)ccc23)cc1` the Potency was 0.165 µM (active).
For `O=C(O)c1ccc(N=Nc2c(O)[nH]c3ccc(Br)cc23)cc1`, the Potency was 3.69 µM (active).
With `COc1cc2c(cc1OC)-c1cc(Nc3ccc4c(c3)OCCO4)nc(=O)n1CC2` the Potency was 8.26 µM (active).
In the case of `CCc1nc2oc3ccccc3c(=O)c2c(=O)n1-c1ccc(C)cc1`, the Potency is reported as 1.65 µM (active).
With `Cc1cc(C)n2c(nc3ccccc32)c1C(=O)NN` the Potency was 10.4 µM (active).
With `Nc1nc2c(Cl)cc(Cl)cc2s1` the Potency was 18.5 µM (active).
For `Clc1ccc(-c2nsc(N3CCOCC3)n2)c(Cl)c1`, the Potency was 1.04 µM (active).
With `Clc1cc(Cl)c2nc(N3CCOCC3)sc2c1` the Potency was 16.5 µM (active).
With `Fc1ccc2nc(N3CCOCC3)sc2c1` the Potency was 16.5 µM (active).
For `Fc1ccc2nc(N3CCCC3)sc2c1`, the Potency was 4.14 µM (active).
For `COc1ccc(/C=C/C(=O)c2ccc[nH]2)cc1OC`, the Potency was 5.21 µM (active).
For `COc1ccc(/C=C/C(=O)c2ccc[nH]2)c(OC)c1OC`, the Potency was 14.7 µM (active).
In the case of `O=C(/C=C/c1ccc2c(c1)OCO2)c1ccc[nH]1`, the Potency is reported as 3.69 µM (active).
For `CC(CCc1ccccc1)NC(=O)C(=O)Nc1ccccc1` (centres undefined), the Potency was 1.65 µM (active).
With `O=C(NCc1ccccn1)C(=O)Nc1ccccc1` the Potency was 6.56 µM (active).
In the case of `CC(C)CCNC(=O)c1ccc(-c2ccccc2)cc1`, the Potency is reported as 8.26 µM (active).
For `CC(C)CCNC(=O)C(=O)Nc1ccccc1`, the Potency was 2.07 µM (active).
In the case of `CS(=O)(=O)c1cnc2c(-c3ccsc3)cnn2c1N`, the Potency is reported as 5.21 µM (active).
For `CS(=O)(=O)c1cnc2c(-c3ccc(F)cc3)cnn2c1N`, the Potency was 1.85 µM (active).
For `O=C(CCc1ccccc1)c1ccc2c(c1)OCCCO2`, the Potency was 3.69 µM (active).
For `O/N=C(/CCc1ccccc1)c1ccc2c(c1)OCCO2`, the Potency was 7.36 µM (active).
In the case of `O=C(c1ccccc1)c1ccc2c(c1)OCCCO2`, the Potency is reported as 2.07 µM (active).
With `Cc1cc(O)c(C(=O)Cc2csc(C)n2)c(O)c1` the Potency was 5.85 µM (active).
For `Cc1oncc1-c1csc(-c2ccccc2)n1`, the Potency was 5.21 µM (active).
With `O=C1C2C(C(=O)N1/N=C/c1cccc([N+](=O)[O-])c1)C1C=CC2C12CC2` (centres undefined) the Potency was 18.5 µM (active).
For `O=C(Cn1c(/C=C/c2ccccc2)nc2ccccc21)Nc1ccc(F)cc1`, the Potency was 5.21 µM (active).
For `Cc1cccc(NC(=O)Cn2c(/C=C/c3ccccc3)nc3ccccc32)c1`, the Potency was 5.85 µM (active).
With `O=C1CC(c2ccc3c(c2)OCCO3)Oc2ccc([N+](=O)[O-])cc21` (centres undefined) the Potency was 0.261 µM (active).
In the case of `O=C1CC(c2ccc3c(c2)OCCO3)Oc2ccccc21` (centres undefined), the Potency is reported as 14.7 µM (active).
For `Cc1ccc2c(c1)OC(c1ccc3c(c1)OCCO3)CC2=O` (centres undefined), the Potency was 16.5 µM (active).
For `COc1ccc(C2CC(=O)c3ccccc3O2)cc1` (centres undefined), the Potency was 16.5 µM (active).
For `CC(C)c1nc(C#N)c(NN)o1`, the Potency was 16.5 µM (active).
In the case of `N/C(=N\OC(=O)/C=C/c1ccccc1Cl)c1cccnc1`, the Potency is reported as 2.07 µM (active).
With `N/C(=N\OC(=O)/C=C/c1ccccc1Cl)c1ccncc1` the Potency was 0.414 µM (active).
With `COc1ccc(-n2nc3cc(C)c(N)c(Br)c3n2)cc1` the Potency was 4.14 µM (active).
With `CC1CCC/C(=N\Nc2ccc(Cl)c(C(=O)O)c2)C1` (centres undefined) the Potency was 6.56 µM (active).
For `O=[N+]([O-])c1ccc2cn(-c3ccccc3)nc2c1`, the Potency was 1.65 µM (active).
For `Cc1ccsc1/C=N/Nc1ncnc2nc[nH]c12`, the Potency was 3.29 µM (active).
With `Fc1ccccc1/C=N/Nc1ncnc2nc[nH]c12` the Potency was 5.21 µM (active).
With `C(=N\Nc1ncnc2nc[nH]c12)/c1cccs1` the Potency was 4.14 µM (active).
For `Cc1ccccc1/C=N/Nc1ncnc2nc[nH]c12`, the Potency was 6.56 µM (active).
For `COc1ccccc1/C=N\N=C(\N)c1ccccn1`, the Potency was 2.07 µM (active).
In the case of `COc1ccc(/C=N/N=C(\N)c2nonc2N)cc1OC`, the Potency is reported as 7.36 µM (active).
For `N/C(=N\N=C\c1ccc(O)c(O)c1)c1nonc1N`, the Potency was 8.26 µM (active).
For `COc1cccc(/C=N/N=C(\N)c2nonc2N)c1O`, the Potency was 3.69 µM (active).
For `N/C(=N\N=C\c1ccc(Br)o1)c1nonc1N`, the Potency was 3.29 µM (active).
For `Cc1cccc(OCc2cc(-c3ccccc3)no2)c1C`, the Potency was 7.36 µM (active).
With `COc1ccccc1OCc1cc(-c2ccccc2)no1` the Potency was 3.69 µM (active).
For `Cc1ccc(-c2cc(N)n(-c3ccc(C)cc3)n2)cc1`, the Potency was 11.7 µM (active) and 1.85 µM (active).
With `Cc1ccc(-c2cc(N)n(-c3ccc(F)cc3)n2)cc1` the Potency was 4.14 µM (active).
In the case of `O=C(O)c1cc(-c2ccc(C(F)(F)F)cc2)nc2n[nH]c(-c3ccccc3)c12`, the Potency is reported as 0.585 µM (active).
With `COc1ccc(-c2csc(-c3cccs3)n2)c(OC)c1` the Potency was 1.04 µM (active).
For `COc1ccc(-c2csc(-c3cccs3)n2)cc1OC`, the Potency was 6.56 µM (active).
With `COc1ccc(-c2nc(-c3ccc(O)cc3O)cs2)cc1OC` the Potency was 5.85 µM (active).
For `COc1ccc(-c2ccc3ccccc3n2)cc1OC`, the Potency was 2.07 µM (active).
With `COc1ccc(Nc2nc(-c3cccs3)cs2)c(OC)c1` the Potency was 1.04 µM (active).
For `Cc1ccc(/C=C2\OC(=O)c3ccccc32)cc1`, the Potency was 3.69 µM (active).
In the case of `CSc1nsc(N/N=C/c2ccc3c(c2)OCO3)c1C#N`, the Potency is reported as 0.826 µM (active).
In the case of `O=C(O)c1cc(N/N=C/c2ccc3c(c2)OCCO3)ccc1Cl`, the Potency is reported as 0.293 µM (active).
For `O=C(O)c1cc(N/N=C/c2ccc(N3CCOCC3)cc2)ccc1Cl`, the Potency was 2.07 µM (active).
In the case of `Clc1ccccc1N/N=C/c1ccc2c(c1)OCO2`, the Potency is reported as 2.93 µM (active).
In the case of `CN(C)c1ccc(/C=C/C(=O)c2ccccc2O)cc1`, the Potency is reported as 4.14 µM (active).
With `CN(C)c1ccc(C(=O)/C=C/c2ccccc2)cc1` the Potency was 5.21 µM (active).
In the case of `O=C1C(C=Nc2ccc(F)cc2)=C(O)c2ccccc21`, the Potency is reported as 2.07 µM (active).
In the case of `Cn1ccsc1=NC(=O)c1cccc(OC(F)F)c1`, the Potency is reported as 2.33 µM (active).
In the case of `Cn1ccsc1=NC(=O)c1ccc(S(=O)(=O)C(F)F)cc1`, the Potency is reported as 7.36 µM (active).
With `COC(=O)c1ccc(C(=O)N=c2sccn2C)cc1` the Potency was 4.14 µM (active).
For `Cc1cccc(C(=O)N=c2sccn2C)c1[N+](=O)[O-]`, the Potency was 4.65 µM (active).
In the case of `Cn1ccsc1=NC(=O)c1ccc(OC(F)(F)F)cc1`, the Potency is reported as 4.65 µM (active).
In the case of `CCCCOc1ccc(C(=O)N=c2sccn2C)cc1OC`, the Potency is reported as 4.65 µM (active).
With `CCCCCc1ccc(-c2ccc(C(=O)Oc3ccc(C(=O)OC)cc3)cc2)nc1` the Potency was 0.656 µM (active).
For `CCCCCc1ccc(-c2ccc(Br)cc2)nc1`, the Potency was 3.69 µM (active).
In the case of `CCCCc1ccc(-c2ccc(Br)cc2)nc1`, the Potency is reported as 3.69 µM (active).
For `CCCOc1ccc(-c2nnc(N)s2)cc1`, the Potency was 5.21 µM (active).
In the case of `CCCCOc1ccc(-c2nnc(N)s2)cc1`, the Potency is reported as 14.7 µM (active).
With `CCCCCc1ccc(-c2nnc(N)s2)cc1` the Potency was 16.5 µM (active).
For `COc1cc(-c2cc(=O)c3ccccc3o2)ccc1O`, the Potency was 8.26 µM (active).
For `COc1cc(-c2cc(=O)c3c(O)cc(O)cc3o2)ccc1O`, the Potency was 4.14 µM (active).
For `CCS(=O)(=O)n1nc(-c2ccc(Cl)cc2)nc1SCc1ccccc1`, the Potency was 8.26 µM (active).
For `CC(=O)c1cc(C#N)c(SCc2ccccc2)nc1C`, the Potency was 13.1 µM (active).
For `CC(=O)c1cnc2nc(SCc3ccccc3)nn2c1C`, the Potency was 5.21 µM (active).
For `CC(=O)c1cc(C#N)c(SCc2ccccn2)nc1C`, the Potency was 7.36 µM (active).
In the case of `COCCCNCCCCOc1ccc(OCc2ccccc2)cc1`, the Potency is reported as 18.5 µM (active).
For `C=CCNCCCCOc1ccc(OCc2ccccc2)cc1`, the Potency was 7.36 µM (active).
For `CC(O)CNCCCCOc1ccc(OCc2ccccc2)cc1` (centres undefined), the Potency was 9.27 µM (active).
With `CC(C)(C)C1(C)OC(=O)C(=Cc2ccc(OCC(=O)Nc3ccccc3)cc2)C(=O)O1` (centres undefined) the Potency was 11.7 µM (active).
For `Cc1ccc(C(=O)NCc2ccc3c(c2)CCO3)cc1C`, the Potency was 10.4 µM (active).
In the case of `COC(=O)c1ccc(N=NN2CCCCCC2)cc1`, the Potency is reported as 5.85 µM (active).
For `COC(=O)c1ccc(N=NN2CCOCC2)cc1`, the Potency was 7.36 µM (active).
In the case of `COC(=O)c1ccc(N=NN2CCCCC2)cc1`, the Potency is reported as 7.36 µM (active).
For `O=C(O)c1cccc(N=NN2CCCCCC2)c1`, the Potency was 0.165 µM (active).
In the case of `Cc1cc(C(F)(F)F)c(C#N)c(SCC(=O)Nc2nc3cc(Br)ccc3s2)n1`, the Potency is reported as 3.69 µM (active).
For `Cc1ccc(NC2Nc3cc(C)nn3S2)c(C)c1` (centres undefined), the Potency was 6.56 µM (active).
For `CCc1ccc(NC2Nc3cc(C)nn3S2)cc1` (centres undefined), the Potency was 1.65 µM (active).
For `Cc1csc(SCc2nnc(-c3ccc(Cl)cc3)o2)n1`, the Potency was 4.65 µM (active).
With `O=C(CSc1nc2ccccc2s1)N/N=C/c1ccccc1C(=O)O` the Potency was 16.5 µM (active).
In the case of `Cc1c(C=O)c2cc(OCc3ccccc3)ccc2n1C`, the Potency is reported as 4.14 µM (active).
For `COc1ccc(-c2nc3n(c2C)Cc2ccccc2-3)cc1`, the Potency was 6.56 µM (active).
In the case of `Cc1ccc(N=Nc2c(O)[nH]c3ccc(F)cc23)cc1`, the Potency is reported as 1.31 µM (active).
In the case of `Oc1[nH]c2ccccc2c1N=Nc1ccc(F)cc1`, the Potency is reported as 5.85 µM (active).
In the case of `CCOC(=O)c1c(C)[nH]c(C(=O)CSc2ccc(Cl)cc2)c1C`, the Potency is reported as 7.36 µM (active).
With `CCOC(=O)c1c(C)[nH]c(C(=O)CSc2nccc(C)n2)c1C` the Potency was 4.65 µM (active).
With `CCOC(=O)c1c(C)[nH]c(C(=O)COC(=O)CNC(=O)c2ccccc2Cl)c1C` the Potency was 13.1 µM (active).
In the case of `CCOC(=O)c1c(C)[nH]c(C(=O)COC(=O)C2CC2C)c1C` (centres undefined), the Potency is reported as 2.61 µM (active).
With `CCOC(=O)c1c(C)[nH]c(C(=O)COC(=O)CCSc2ccccc2)c1C` the Potency was 13.1 µM (active).
